Only some compounds are listed: those with a hit (about 12% of all), similar ones and a draw of the others.
BAZ2B block: inhibitors of human BAZ2B bromodomain | AlphaScreen BAZ2B-H3K14Ac peptide displacement | Potency, µM (top dose mostly 114 µM), for the others: top-dose activity change, negative = inhibition, most hits filed as inhibitors | 360,000 tested, 4.4% active | AID 504333; note: potency is the fitted concentration of half-maximal effect; % is set by controls: 0 for no effect and ±100 for the full control effect; nearly all actives have a fitted effect of over 60% in size
Target sequence (Q9UIF8 whole entry, looked up): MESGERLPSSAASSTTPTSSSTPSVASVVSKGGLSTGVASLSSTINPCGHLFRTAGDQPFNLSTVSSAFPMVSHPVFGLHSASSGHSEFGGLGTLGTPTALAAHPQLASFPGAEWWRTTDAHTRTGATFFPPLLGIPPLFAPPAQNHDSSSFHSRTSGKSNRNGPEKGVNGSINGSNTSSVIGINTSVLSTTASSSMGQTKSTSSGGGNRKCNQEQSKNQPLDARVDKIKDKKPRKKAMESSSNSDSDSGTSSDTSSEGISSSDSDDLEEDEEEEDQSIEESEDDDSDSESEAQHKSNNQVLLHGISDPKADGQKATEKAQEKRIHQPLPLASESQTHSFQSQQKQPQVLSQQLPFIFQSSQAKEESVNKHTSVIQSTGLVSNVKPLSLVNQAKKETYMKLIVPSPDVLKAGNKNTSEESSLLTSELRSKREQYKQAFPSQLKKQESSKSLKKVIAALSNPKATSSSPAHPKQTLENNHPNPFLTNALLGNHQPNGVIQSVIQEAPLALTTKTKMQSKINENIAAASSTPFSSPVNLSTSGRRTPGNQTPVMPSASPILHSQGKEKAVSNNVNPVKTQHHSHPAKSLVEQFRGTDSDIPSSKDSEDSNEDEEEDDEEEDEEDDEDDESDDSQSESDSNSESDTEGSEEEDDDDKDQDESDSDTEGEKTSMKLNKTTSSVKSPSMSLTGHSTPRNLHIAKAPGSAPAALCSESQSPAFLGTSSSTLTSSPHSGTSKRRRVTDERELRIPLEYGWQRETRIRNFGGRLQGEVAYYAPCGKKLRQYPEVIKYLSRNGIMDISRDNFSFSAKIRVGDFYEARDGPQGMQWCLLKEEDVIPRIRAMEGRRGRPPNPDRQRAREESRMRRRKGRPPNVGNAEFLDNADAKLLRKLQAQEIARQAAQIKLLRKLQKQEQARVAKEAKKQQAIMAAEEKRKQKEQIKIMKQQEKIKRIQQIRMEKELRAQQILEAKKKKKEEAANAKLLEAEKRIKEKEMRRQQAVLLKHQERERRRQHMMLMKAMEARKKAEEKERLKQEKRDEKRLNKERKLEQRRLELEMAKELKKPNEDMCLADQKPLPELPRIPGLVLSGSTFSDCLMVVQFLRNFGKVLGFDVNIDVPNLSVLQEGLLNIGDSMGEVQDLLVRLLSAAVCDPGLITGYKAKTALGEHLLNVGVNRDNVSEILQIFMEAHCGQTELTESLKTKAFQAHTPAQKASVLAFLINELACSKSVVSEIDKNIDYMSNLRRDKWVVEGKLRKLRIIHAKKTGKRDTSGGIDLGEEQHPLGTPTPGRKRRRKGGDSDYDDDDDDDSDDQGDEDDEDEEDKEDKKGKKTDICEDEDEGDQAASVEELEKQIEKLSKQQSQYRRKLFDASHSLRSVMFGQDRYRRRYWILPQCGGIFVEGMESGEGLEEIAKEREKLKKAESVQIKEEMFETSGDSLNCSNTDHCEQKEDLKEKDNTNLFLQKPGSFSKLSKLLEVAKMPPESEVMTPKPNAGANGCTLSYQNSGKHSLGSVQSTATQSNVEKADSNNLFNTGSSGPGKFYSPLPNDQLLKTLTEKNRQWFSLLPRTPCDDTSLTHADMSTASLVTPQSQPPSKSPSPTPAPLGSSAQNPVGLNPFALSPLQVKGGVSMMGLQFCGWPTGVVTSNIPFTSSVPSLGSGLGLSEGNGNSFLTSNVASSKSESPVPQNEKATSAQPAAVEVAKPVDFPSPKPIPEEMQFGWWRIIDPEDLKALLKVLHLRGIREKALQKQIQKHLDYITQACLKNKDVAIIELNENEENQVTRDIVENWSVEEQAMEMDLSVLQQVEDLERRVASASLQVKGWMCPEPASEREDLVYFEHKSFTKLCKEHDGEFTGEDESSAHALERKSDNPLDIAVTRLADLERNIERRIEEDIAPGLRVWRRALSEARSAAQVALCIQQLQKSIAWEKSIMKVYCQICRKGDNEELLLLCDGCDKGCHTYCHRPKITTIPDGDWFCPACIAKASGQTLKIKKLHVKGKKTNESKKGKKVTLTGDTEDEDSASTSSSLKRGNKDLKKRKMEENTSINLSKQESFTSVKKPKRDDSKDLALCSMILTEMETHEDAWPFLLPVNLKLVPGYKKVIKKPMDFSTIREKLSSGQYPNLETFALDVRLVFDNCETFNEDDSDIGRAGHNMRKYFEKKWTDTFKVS
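Compounds, titrated to a top concentration of 110 uM, were incubated 30 min at room temperature with preformed BAZ2B/acetyl-K14 H3 peptide complex (50 nM each). Proximity signal was measured by AlphaScreen after 20 min with beads.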
HP1b binding inh: HP1-beta chromodomain-methylated histone interaction inhibition; P83916; AlphaScreen HP1-beta / biotin-H3K9me3 peptide binding; Potency, µM (series often up to 114 µM), for the others: top-dose activity change, negative = inhibition, hits mostly inhibitors; 390,000 tested, 0.56% active; note: potency is the fitted concentration of half-maximal effect; nearly all actives have a fitted effect of over 70% in size
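AlphaScreen: HP1-beta (50 nM) preformed 30 min with biotin-H3(1-18)K9me3 peptide (50 nM) in PBS pH 7.4, 0.01% Tween-20. Compound added for 30 min at RT, then streptavidin donor/nickel chelate acceptor beads (10 ug/mL) for 30 min.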
PLK1 PBD inh: blocks phosphopeptide binding to human PLK1 polo-box domain | P53350 | Plk1 PBD binding of FITC phosphopeptide, fluorescence polarization | Potency, µM, for inactives: max response, negative = inhibition, usual class: inhibitors | 360,000 tested, 2.8% active | AID 720504; note: potency is the fitted concentration of half-maximal effect; series mostly up to about 57 µM; % is set by controls: 0 for no effect and ±100 for the full control effect; nearly all actives have a fitted effect of over 65% in size
PI5P4K alpha inh: PI5P4K alpha (human) kinase inhibition; P48426; PI5P4Kalpha enzyme, ADP-Glo luminescence, 60 min; stronger effect = lower value; max response, %; 330,000 tested, 1.2% active; AID 652105; active = max response of -50% or lower; inconclusive = between -30% and -50%; inactive = -30% or higher; note: value at the top dose of about 77 µM; % is set by controls: 0 for no effect and ±100 for the full control effect
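Controls without substrate or without enzyme flank wells where PI5P4Kalpha converts substrate using 5 microM ATP (final). Incubation lasts 60 minutes at room temperature; ADP formed is read by ADP-Glo luminescence.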
JMJD2A Tudor inh: inhibitors of human JMJD2A Tudor domain; 390,000 tested, 4.4% active; AlphaScreen JMJD2A-Tudor / H3K4me3 peptide binding; O75164; Potency, µM (doses to about 114 µM), inactives show top-dose activity change, negative = inhibition, hits mostly inhibitors; note: potency is the fitted concentration of half-maximal effect; % is set by controls: 0 for no effect and ±100 for the full control effect; nearly all actives have a fitted effect of over 50% in size
G9a block: G9a (human) methyltransferase inhibition | AID 504332 | 350,000 tested, 8.8% active | Potency, µM (doses to about 102 µM), for inactives: top-dose activity, negative = inhibition, actives largely listed as inhibitors | Q96KQ7 | G9a H3K9 monomethylation, AlphaScreen, 2 h; note: potency is the fitted concentration of half-maximal effect; % is set by controls: 0 for no effect and ±100 for the full control effect; nearly all actives have a fitted effect of over 75% in size
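G9a (20 nM) preincubated 15 min RT with compounds, then 500 nM biotinylated H3K9 peptide and 20 uM SAM added; 2 h RT reaction. Monomethyl-H3K9 product detected by AlphaScreen with anti-H3K9me1 antibody, streptavidin donor and anti-rabbit IgG acceptor beads.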
* = called active by the depositor; ? = inconclusive; . = no result shown; [ ] = remark or other dose. Unless noted, calls come from the whole dose curve; as a rule, active = well fitted curve in the direction sought with a large enough effect; inconclusive = small, poorly fitted or top-dose-only effect, or another doubt; inactive = no such curve, though single readings can be large; an effect the other way counts as inactive or inconclusive.

SMILES	BAZ2B block	HP1b binding inh	PLK1 PBD inh	PI5P4K alpha inh	JMJD2A Tudor inh	G9a block
O=C(NCc1cccc(Cl)c1)c1ccc2nc(N3CCCCC3)sc2c1	-2.4%	13.2%	.	.	-13.4%	3.0%[59 µM]
CC1(CCc2ccccc2)NC(=O)N(CC(=O)O)C1=O (configuration not stated)	-4.8%	28.4%	23.8µM*	-13.9	-10.3%[11.4 µM]	35.4%[12.7 µM]
Cc1cccc(-n2ccnc2SCC(=O)Nc2cc(C)on2)c1	-10.8%	-15.8%	26.7µM*	3.7	-35.6%[11.4 µM]	18.3%[12.7 µM]
COc1cc(OC)cc(C(=O)N2CCN(C(=O)COc3ccccc3)CC2)c1	0.6%	23.1%	.	.	6.2%	4.8%[59 µM]
O=C(Nc1cccc(Cl)c1N1CCCC1)c1ccc([N+](=O)[O-])o1	?	-25.2%	-6.5%	11.9	?	10µM*
CCCC/C=C/[C@H](c1ccccc1)[C@H](CO)Cc1ccc2ccccc2c1	.	94.9%	.	.	51.7%	.
COc1ccc(C(c2nnnn2CC2CCCO2)N2CCN(c3ccc(F)cc3)CC2)cc1 (configuration not stated)	56.2µM*	40.2%	23.8µM*	-11.9	-3.4%[11.4 µM]	-48.3%[12.7 µM]
CN(Cc1ccccc1)Cc1c(O)ccc2ccccc12	79.4µM*	?	?	-0.4	3.98µM*	8.91µM*
O=C(Nc1ccc(Cl)c(S(=O)(=O)N2CCCC2)c1)c1nn(CCO)c(=O)c2ccccc12	-28.9%	0.9%	-10.0%	7.2	-33.1%	50.1µM*
Cc1ccc(C(=O)COC(=O)CCNS(=O)(=O)c2ccccc2F)cc1	.	49.8%	-3.0%	0.7	-3.2%	.
CC(C)Cn1c(SCC(=O)Nc2cc(Cl)c(Cl)cc2Cl)nc(O)cc1=O	-6.4%	5.3%	-22.7%	-29.8	-16.6%	1.5%
O=C(c1cnccn1)N1CCC2(CC1)CN(c1ccccn1)C2	.	.	.	.	.	1.2%[12.7 µM]
c1csc(Cc2nn3c(-c4ccncc4)nnc3s2)c1	?	44.5%	-0.9%	.	?	12.6µM*
CC(=C\c1ccccc1)/C=C1/SC(=S)N(CCC(=O)O)C1=O	?	5.5%	-30.0%	-10.3	?	5.5%[2.33 µM]
CCN(CCNC(=O)c1cccc(N2CCCC2=O)c1)c1ccccc1	-26.8%	13.9%	-10.8%	-0.5	-11.3%	50.1µM*
CCOc1cccc(OCCCCn2ccnc2)c1	50.1µM*	?	-6.1%	-4.8	6.31µM*	?
CC(=O)c1ccc(NC(=O)/C=C/c2ccc(C)o2)cc1	?	?	.	.	50.1µM*	11.2µM*
Cc1cccc2nc(-c3ccco3)c(Nc3ccc4c(c3)OCO4)n12	20µM*	?	2.9%	-0.2	44.7µM*	35.5µM*
Cc1ccc(C)c(OCC(=O)NC(Cc2c[nH]c3ccccc23)C(=O)O)c1 (configuration not stated)	?	26.8%	-19.9%	-3.6	-11.9%	.
CSc1ncccc1C(=O)NCC(c1cccs1)N1CCOCC1 (configuration not stated)	-5.1%	20.0%	0.4%	1.5	-4.8%	4.2%
NC(=O)CC(O)c1cccc(Cl)c1 (configuration not stated)	-1.9%	-11.9%	26.7µM*	4.9	-9.2%[11.4 µM]	32.2%
COCc1nn2cc(-c3ccc(C)cc3)nc2s1	-17.7%	50.3%	.	.	-5.7%	-4.4%[59 µM]
CCOC(=O)c1ccoc1CSCc1ccc(C(=O)OC)o1	-34.9%	-22.3%	26.7µM*	-23.4	-26.7%[11.4 µM]	-4.8%[12.7 µM]
Fc1ccc(OCCCCCn2ccnc2)cc1	-26.3%	18.2%	-9.1%	-1.5	-17.8%	13.2%
COc1ccccc1NC(=O)C1=C(C)NC(=O)NC1c1ccccc1[N+](=O)[O-] (configuration not stated)	.	-9.6%	-14.7%	?	-27.5%	12.6µM*
SMILES	BAZ2B block	HP1b binding inh	PLK1 PBD inh	PI5P4K alpha inh	JMJD2A Tudor inh	G9a block
CN(C)CCCSc1nc2ccccc2s1	?	?	?	3.5	-32.8%	14.1µM*
Nc1ncnc2c1nc(Sc1ccc(Cl)cc1)n2[C@H]1O[C@@H]2COP(=O)(O)O[C@H]2[C@@H]1O	.	.	.	.	.	24.3%[12.7 µM]
CC(Oc1ccc(Br)cc1)C(=O)N(Cc1ccccc1)c1c(N)n(Cc2ccccc2)c(=O)[nH]c1=O (configuration not stated)	.	.	-15.6%	-7.0	.	.
CCN(CCCNC(=O)CN1C(=O)COc2ccccc21)c1ccccc1	-35.8%	-2.2%	-6.7%	.	-26.8%	?
O=C(C[C@H]1C(=O)N(c2ccccc2)C[C@@H]1Cc1ccccc1)Nc1ccccc1	.	.	-0.7%	-2.4	.	.
O=c1[nH]c2cc3c(cc2cc1C(c1nnnn1CC1CCCO1)N1CCCCCC1)OCCO3 (configuration not stated)	?	20.3%	-14.8%	.	-14.2%	11.2µM*
Cc1cc(Br)cn2c(Cc3ccsc3)c(C(C)(C)C)nc12	.	.	?	-18.6	.	.
COC(=O)[C@@]12CCCCN1[C@H](c1ccc(-c3ccc(F)cc3)cc1)[C@H]1C(=O)N(C)C(=O)[C@H]12	.	27.3%	5.7%	21.2	-12.7%	.
Cn1cc([C@@H]2C[C@H]3CN(Cc4cccc(Cl)c4)C(=O)[C@]34CCCN24)c2ccccc21	-29.6%	15.7%	8.3%	-1.1	-29.4%	50.1µM*
COc1ccc(CNc2cccc3[nH]c(C(F)(F)F)nc23)cc1OC	50.1µM*	-25.8%	3.7%	2.2	?	-29.1%[2.33 µM]
O=C(NN=Cc1ccc(N2CCOCC2)s1)c1ccc([N+](=O)[O-])cc1	.	36.6%	-1.3%	1.0	-16.1%	.
Cc1cc(N2CCN(C)CC2)ccc1NC(=O)c1c2c(nc3ccccc13)CCN(Cc1ccccc1)C2	?	-13.5%	1.9%	-8.6	?	35.5µM*
CCc1ccc(NC(=O)Nc2cn(C)c(=O)c3ccccc23)cc1	-10.6%	30.7%	.	.	-13.5%	10µM*
COC(=O)[C@@]1(Cc2ccccc2)[C@H]2c3cc(C(=O)N4CCCC4)n(CCSCCO)c3C[C@H]2CN1C(=O)c1ccccc1	?	.	.	.	.	25.1µM*
O=C(CSc1nc(O)c(C/C=C/c2ccccc2)c(=O)[nH]1)Nc1cccc(F)c1	-12.1%	-10.0%	.	.	-29.8%	-37.7%[59 µM]
CC(C)OCCCNC(=O)c1cc2c(-c3ccc(Cl)cc3)nn(C)c2s1	.	38.2%	.	.	-1.3%	3.5%[59 µM]
COCCCNC(=O)Cn1nc(N2CCN(c3ccccc3)CC2)ccc1=O	7.7%	51.6%	.	.	-13.0%	4.8%[59 µM]
CN(C)c1nc(NCc2ccccc2)nc(N/N=C/c2cccc(Br)c2)n1	-38.6%	?	11.9µM*	-27.5	?	-0.2%
CCc1nnc(NC(=O)CSc2nnc(C)n2-c2ccc(C)cc2)s1	-22.5%	21.3%	-8.8%	-12.3	-13.5%	19.7%[12.7 µM]
O=C1CCCC2=C1C1(CCS(=O)(=O)C1)N=C(Nc1nc3ccccc3o1)N2 (configuration not stated)	.	.	.	.	-16.3%	.
N#Cc1ccc(CN2CCC3(CCNCC3)CC2)cc1	.	.	.	.	.	-0.9%[12.7 µM]
Cc1nn(-c2ccccc2)c(C)c1C(=O)OCC(=O)Nc1ccccc1Cl	.	.	-5.4%	1.4	.	.
Cc1ccc(N2CCN(S(=O)(=O)c3ccc(Cl)c4ccccc34)CC2)c(C)c1	?	58.0%	.	.	10.4%	10.9%[59 µM]

Screening data deposited in PubChem BioAssay by National Center for Advancing Translational Sciences (NCATS).
